# Results as given in PubChem BioAssay AID434947 (Broad Institute, 2010).
# Screen size: about 2,200 compounds; about 15 (0.7%) were called active. The sample holds actives, similar compounds and a random draw of the others, so the mix is not that of the screen. Values without a mark were called inactive.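 How the source made its calls: active means fitted half-maximal concentration for loss of luminescence signal no more than a set limit of log units above the top tested concentration; inconclusive means flat fit with 30 to 70% signal loss, or invalid fit; inactive means half-maximal concentration above that set limit.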
# Assay: ADP-Glo luciferase signal interference – biochemical, luminescence, cell-free, homogeneous, artefact control for GSK3beta inhibitor project, dose response (AID 434947);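 further: kinase-free counter screen of ADP-Glo detection reagents for GSK3beta hits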
# Settings: Cell-free ADP-Glo reagents, 5 uM ADP
row,SMILES,EC50
1,COCCn1c(SCC(=O)Nc2ccc(Cl)c(S(=O)(=O)N(C)C)c2)nc2ccccc21,> 30 µM
2,Cc1ccc(C(=O)O/N=C\c2ccc(N3CCCCC3)c([N+](=O)[O-])c2)cc1,> 30 µM
3,O=C1CC(c2ccc(O)c(O)c2)Oc2cc(O)cc(O)c21 (stereo unspecified),> 30 µM
4,O=C(O)c1ccccc1N/N=C\c1ccnc2ccccc12,> 30 µM
5,COC(=O)C1=C(C)N(Cc2ccccc2)C(=NCc2ccc(OC)cc2)N[C@H]1c1cccc(F)c1,> 30 µM
6,CC(C(=O)NCc1ccccc1)n1cc([N+](=O)[O-])cn1 (stereo unspecified),> 30 µM
7,Cc1ccc(-c2nn(-c3ccccc3)cc2/C=N/NS(=O)(=O)c2ccccc2)cc1,> 30 µM
8,Nc1nc(NCCO)nc(NCC2CCCO2)c1[N+](=O)[O-] (stereo unspecified),> 30 µM
9,O=C(/C=C/c1ccc2ccccc2c1)c1ccoc1,> 30 µM
10,COc1ccc(C(=O)O/N=C(\C)c2ccccc2)cc1,24 µM (active)
11,CCCN(CCC)CCCNc1ccc2nnc(-c3ccc(F)cc3)n2n1,> 30 µM
12,CCn1c(SCC(=O)Nc2ccc(Cl)cc2)nnc1C1CC1,> 30 µM
13,CC(C)(C)C(=O)COC(=O)c1ccc(O)cc1,> 30 µM
14,CC(C)CCNc1nc(N)c([N+](=O)[O-])c(NCC2CCCO2)n1 (stereo unspecified),> 30 µM
15,O=c1c2[nH]c3ccccc3c2ncn1C1CCCCC1,> 30 µM
16,CC(C(=O)NCc1ccco1)n1cc([N+](=O)[O-])cn1 (stereo unspecified),> 30 µM
17,NS(=O)(=O)c1ccc(CCNC(=O)CSc2nc3ccsc3c(=O)n2C2CC2)cc1,> 30 µM
18,CCOC(=O)c1cnc2c(OC)cccc2c1N1CCN(c2ccc(OC)cc2)CC1,> 30 µM
19,CC(C)N1CCc2c(sc(NC(=O)CCS(=O)(=O)c3ccccc3)c2C(N)=O)C1,> 30 µM
20,COc1ccc(-c2nn(-c3ccccc3)cc2/C=N/N2C(=O)CSC2=S)cc1,> 30 µM
21,Cc1ccc(S(=O)(=O)/N=C2/NC(=O)/C(=C/c3ccccc3)S2)cc1,> 30 µM
22,CCOC(=O)c1nnn(-c2nonc2N)c1CSc1ccc(C)cc1,> 30 µM
23,Cn1cc(S(=O)(=O)NCc2ccc(F)cc2)c(=O)n(C)c1=O,> 30 µM
24,O=[N+]([O-])c1cc(/C=N/O)ccc1N1CCCC1,> 30 µM

row,SMILES,EC50
1,CCc1ccc(/C=N/NC(=O)c2nnn(-c3nonc3N)c2CN2CCc3ccccc32)cc1,> 30 µM
2,COCCN(CC(=O)NCc1ccc(F)cc1)C(=O)CCC(=O)Nc1ccccn1,> 30 µM
3,CCOC(=O)CCCSc1nnc(CCCCCN2C(=O)c3cccc4cccc(c34)C2=O)o1,> 30 µM
4,Cc1[nH]nc2c1C(c1ccc(N(C)C)cc1)C1=C(CC(C)(C)CC1=O)N2 (stereo unspecified),> 30 µM
5,CC1=NN(C(=O)CCc2ccc3c(c2)OCO3)C(O)(C(F)(F)F)C1 (stereo unspecified),> 30 µM
6,Cc1ccc2c(c1)cc1c(=O)n(CC(=O)NCCN3CCCC3)nc(C)n12,> 30 µM
7,Cc1cc(C)c(C)c(S(=O)(=O)Nc2ccccc2C(=O)NCCCn2ccnc2)c1C,> 30 µM
8,Cc1cc([N+](=O)[O-])c(C)cc1-c1ccc(/C=N/n2cnnc2)o1,> 30 µM
9,NNC(=O)CNC(=O)c1ccc(F)cc1,> 30 µM
10,CCC(=O)Nc1ccc(Nc2nc(C)c([N+](=O)[O-])c(Nc3ccc(NC(=O)CC)cc3)n2)cc1,> 30 µM
11,N#Cc1c(N)n(-c2cccc(O)c2)c2nc3ccccc3nc12,> 30 µM
12,Cc1ccc(-c2nc(Nc3cccc(O)c3)c3ccccc3n2)cc1,> 30 µM
13,Cc1ccc(S(=O)(=O)NNC(=O)c2cccc(O)c2)cc1,> 30 µM
14,Cc1ccccc1-c1nnc(SCc2ccc(F)cc2)o1,> 30 µM
15,O=C1Nc2cc(C(=O)NCCCN3CCOCC3)ccc2S/C1=C/c1ccccc1F,> 30 µM
16,CNc1nc(N)c([N+](=O)[O-])c(NCC2CCCO2)n1 (stereo unspecified),> 30 µM
17,CSc1nc2c(c(=O)[nH]1)C(c1ccccc1)C1=C(CC(C)(C)CC1=O)N2 (stereo unspecified),> 30 µM
18,COc1ccccc1Nc1nc(N(C)c2ccccc2)nc(N)c1[N+](=O)[O-],> 30 µM
19,Cc1ccnc(NC(=O)c2ccc([N+](=O)[O-])o2)c1,> 30 µM
20,CCCCC(CC)C(=O)Nc1ncc([N+](=O)[O-])s1 (stereo unspecified),> 30 µM
21,Cc1nc(NCCCn2ccnc2)c2ccccc2n1,> 30 µM
22,COc1cccc2c1cc1c(=O)n(CC(=O)NCCCc3ccccc3)nc(C)n12,> 30 µM
23,CCn1c(SCC(=O)Nc2nccs2)nnc1C1CC1,> 30 µM
24,COc1ccc(Cl)cc1NC(=O)CS(=O)(=O)c1cccc2nsnc12,> 30 µM

row,SMILES,EC50
1,CCCCc1cc(=O)oc2cc(C)cc(OC(C)C(=O)O)c12 (stereo unspecified),> 30 µM
2,COc1ccc(C(=O)c2sc(Nc3ccccc3)nc2N)cc1,> 30 µM
3,CCN(CC)Cc1c(O)ccc2occ(C(=O)c3ccc(OC)cc3)c12,> 30 µM
4,COc1ccc2nc(C)cc(N3CCOCC3)c2c1,> 30 µM
5,COc1cccc(N=Nc2c(N)[nH][nH]c2=O)c1,> 30 µM
6,COc1cccc(Nc2nc(-c3ccccc3)nc3ccccc23)c1,> 30 µM
7,CSc1nc(NCCCN(C)C)c2c3c(sc2n1)CN(C)CC3,> 30 µM
8,O=C(N/N=C/c1ccc(-c2ccc(Cl)c(C(=O)O)c2)o1)c1cc2c(ccc3ccccc32)o1,> 30 µM
9,CN(C)S(=O)(=O)c1cc(NC(=O)COC(=O)Cc2ccc(Br)cc2)ccc1Cl,> 30 µM
10,Cc1ccc(C(=O)O/N=C(\N)c2ccccn2)c(C)c1,17.6 µM (active)
11,CC(C)OCCCN1CN(S(=O)(=O)c2cccc(Cl)c2)c2nc3ccccc3nc21,> 30 µM
12,COc1ccccc1/C=C1\C(=O)Nc2ccccc21,> 30 µM
13,CCSc1ccc2nnc(-c3cccs3)n2n1,> 30 µM
14,O=C(COc1ccccc1[N+](=O)[O-])N/N=C/c1ccccn1,> 30 µM
15,COc1cccc(C(=O)Nc2nc3ccccc3s2)c1,> 30 µM
16,O=c1c(O[C@@H]2O[C@H](CO)[C@@H](O)[C@H](O)[C@H]2O)c(-c2ccc(O)c(O)c2)oc2cc(O)cc(O)c12,> 30 µM
17,O=C(CCSc1nnc(-c2ccncc2)o1)Nc1ccc(F)cc1,> 30 µM
18,CN(CCO)c1cc(N2CCC3(CC2)OCCO3)c2nonc2c1[N+](=O)[O-],> 30 µM
19,Cc1cc(NC(=O)CSc2nnc(C3CC3)n2Cc2ccccc2)no1,> 30 µM
20,Cc1cccc(OCc2nnc(SCC(=O)Nc3sc(C)c(C)c3C#N)n2C)c1,> 30 µM
21,COc1ccc(-c2cc(C(=O)N3CCN(C(=O)c4ccco4)CC3)[nH]n2)cc1,> 30 µM
22,NS(=O)(=O)c1cc(C(=O)N=Nc2c(O)[nH]c3ccccc23)ccc1Cl,> 30 µM
23,CCSc1nc2sc3c(c2c(=O)n1-c1ccccc1)CCN(C)C3,> 30 µM
24,COc1ccc(C(=O)c2ccsc2N)cc1,> 30 µM

row,SMILES,EC50
1,COc1ccc(-c2cc(C(F)(F)F)nc(SCCC(=O)N3CCOCC3)n2)cc1,> 30 µM
2,CN1CCN(c2nc(-c3ccccc3)nc(-c3ccccc3)c2C#N)CC1,> 30 µM
3,CC1(C)CC2CC(C)(CN2S(=O)(=O)c2ccc(C(=O)Nc3ccc(Cl)c(S(=O)(=O)N4CCOCC4)c3)cc2)C1 (stereo unspecified),> 30 µM
4,CN(Cc1c(C(=O)N/N=C/c2ccccc2F)nnn1-c1nonc1N)c1ccccc1,> 30 µM
5,Cc1csc2c(=O)n(CCO)c(=O)[nH]c12,> 30 µM
6,COc1cccc2cc(C(=O)CS(=O)(=O)c3ccc(C)cc3)c(=O)oc12,> 30 µM
7,CN(C)CCCNc1ccc(-c2cc(Nc3cccc(Cl)c3)ncn2)cn1,> 30 µM
8,COc1ccc(C(=O)c2sc(Nc3ccccc3)nc2C)cc1,> 30 µM
9,CCCc1cc(=O)[nH]c(SCCOc2ccc(OCC)cc2)n1,> 30 µM
10,Cc1ccc(C(=O)N/N=C2\CCCc3ccccc32)c(C)c1,> 30 µM
11,COc1ccc(-c2nn(-c3ccccc3)cc2C(=O)O)cc1,> 30 µM
12,CCOc1ccc(/C=N/Nc2ccccn2)cc1OC,> 30 µM
13,CCOC(=O)/C(C#N)=C/c1cn(CCC(=O)O)nc1-c1ccccc1,> 30 µM
14,COc1cc(SC)ccc1C(=O)OCC(=O)NCCNC(=O)COC(=O)c1ccc(SC)cc1OC,> 30 µM
15,Cc1ccc2c(C)c(C(=O)Nc3nnc(C)s3)oc2c1,> 30 µM
16,O=C(CN(Cc1cccs1)C(=O)CCC(=O)Nc1ccccn1)NCc1ccccc1,> 30 µM
17,N/C(Cc1nc2ccccc2s1)=N\O,> 30 µM
18,COc1cc(OC)c(OC)cc1CNCC1COc2ccccc2O1 (stereo unspecified),> 30 µM
19,Cc1ccc(SCC(=O)N2CC(C)OC(C)C2)cc1 (stereo unspecified),> 30 µM
20,CC(=O)Oc1cc(C)cc2oc(=O)cc(-c3ccccc3)c12,> 30 µM
21,Cc1ccc(C(=O)O/N=C(\N)c2ccccn2)c(Cl)c1,26.6 µM (active)
22,COC(=O)c1cn(NC(=O)c2cccnc2)c(=O)c2ccccc12,> 30 µM
23,Cc1ccc(Sc2ccc(/C=N/O)cc2[N+](=O)[O-])cc1,> 30 µM
24,NC(=O)c1ccc(Oc2ccc(Cl)c3ccccc23)c([N+](=O)[O-])c1,> 30 µM
